# High-throughput results: PubChem, National Center for Advancing Translational Sciences (NCATS)
# GLP-1R agonist = activates the human GLP-1 receptor; P43220; HEK293 GLP-1R CRE-luciferase, luminescence, 4-6 h; cells express a hypersensitive GLP-1R form; Potency, µM (highest dose often 45.6 µM), without a hit: top-dose activation, hits mostly activators; 380,000 compounds, 0.007% hits; note: % of control where 0% means no effect
# PTHR1 ag = agonists of human PTHR1 parathyroid hormone receptor; Q03431; HEK293 GP2 PTHR1 cells, GloSensor cAMP luminescence, 1 h; Potency, µM (top dose mostly 115 µM), for inactives: at the highest dose activation, actives largely listed as activators; 410,000 compounds, 0.075% hits; AID 743266; note: nearly all actives have a fitted effect of over 55% in size
#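 HEK-293-derived GP2 cells expressing PTHR1 and a GloSensor cAMP reporter, 3,000/well, plated overnight, given luciferin plus IBMX (each 0.5 mM as added) for 1 h at 37 °C, then compound for 1 h at 37 °C. Luminescence was read after 15 min at room temperature.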
# GLP1R cytotox = cytotoxicity counter-screen for GLP-1 receptor inverse agonists; HEK293 cAMP-luciferase reporter cells, luminescence, 24 h; AID 624418; 410,000 compounds, 0.13% hits; Potency, µM (top dose mostly 38.3 µM), for the others: top-dose activity change, negative = inhibition, most hits filed as inhibitors;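 note: loss of luciferase light is scored as toxicity; % is set by controls: 0 for no effect and ±100 for the full control effect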
#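 Quantitative HTS format, 1536 wells, 200 cells/uL seeded. Compounds: 23 nL, 24 h, 37 °C. Detection: luciferase reagent, luminescence at 12 min RT; decreased signal taken as cytotoxic.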
# GLP1R inv ag = acts as inverse agonist at human GLP-1 receptor; P43220; HEK293 GLP-1R CRE-luciferase, luminescence, 24 h; GLP-1R form is constitutively active; Potency, µM (series often up to 38.3 µM), inactives show at the top dose activity change, negative = inhibition, most hits filed as inhibitors; 410,000 compounds, 1.6% hits; AID 624417; note: % is set by controls: 0 for no effect and ±100 for the full control effect; nearly all actives have a fitted effect of over 55% in size
#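 Inverse agonism was detected as reduced cAMP-driven luciferase luminescence after 24 h compound treatment. The cells were HEK293 clones expressing constitutively active human GLP-1R with the reporter. Reporter-only and GPR119 cell lines served as counterscreen controls.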
# RGS4 inh = inhibitors of human regulator of G protein signaling 4; Transcreener GDP fluorescence polarization, RGS4-accelerated GTP hydrolysis; Potency, µM (top dose mostly 114 µM), inactives show at the top dose activity change, negative = inhibition, hits mostly inhibitors; 390,000 compounds, 0.039% hits; AID 504845; note: % is set by controls: 0 for no effect and ±100 for the full control effect; nearly all actives have a fitted effect of over 75% in size
#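 MLSMR compounds (23 nl, pin-transferred) preincubated 10 min at room temperature with a 500nM (2x) first reagent, then RGS4 at 900nM (2x) plus Transcreener GDP mix added; fluorescence polarization (620/688 nm) read before and after 90 min at 30 °C.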
# GCN5L2 inh = GCN5L2 (KAT2A) acetyltransferase inhibition. GCN5L2 HAT assay, ThioGlo1 CoA-SH fluorescence. Q92830. 390,000 compounds, 0.21% hits. Potency, µM (titrated, usually from 58.9 µM), without a hit: at the top dose activity change, negative = inhibition, hits mostly inhibitors. AID 504327; note: % is set by controls: 0 for no effect and ±100 for the full control effect
# Target sequence (Q92830 whole entry, looked up): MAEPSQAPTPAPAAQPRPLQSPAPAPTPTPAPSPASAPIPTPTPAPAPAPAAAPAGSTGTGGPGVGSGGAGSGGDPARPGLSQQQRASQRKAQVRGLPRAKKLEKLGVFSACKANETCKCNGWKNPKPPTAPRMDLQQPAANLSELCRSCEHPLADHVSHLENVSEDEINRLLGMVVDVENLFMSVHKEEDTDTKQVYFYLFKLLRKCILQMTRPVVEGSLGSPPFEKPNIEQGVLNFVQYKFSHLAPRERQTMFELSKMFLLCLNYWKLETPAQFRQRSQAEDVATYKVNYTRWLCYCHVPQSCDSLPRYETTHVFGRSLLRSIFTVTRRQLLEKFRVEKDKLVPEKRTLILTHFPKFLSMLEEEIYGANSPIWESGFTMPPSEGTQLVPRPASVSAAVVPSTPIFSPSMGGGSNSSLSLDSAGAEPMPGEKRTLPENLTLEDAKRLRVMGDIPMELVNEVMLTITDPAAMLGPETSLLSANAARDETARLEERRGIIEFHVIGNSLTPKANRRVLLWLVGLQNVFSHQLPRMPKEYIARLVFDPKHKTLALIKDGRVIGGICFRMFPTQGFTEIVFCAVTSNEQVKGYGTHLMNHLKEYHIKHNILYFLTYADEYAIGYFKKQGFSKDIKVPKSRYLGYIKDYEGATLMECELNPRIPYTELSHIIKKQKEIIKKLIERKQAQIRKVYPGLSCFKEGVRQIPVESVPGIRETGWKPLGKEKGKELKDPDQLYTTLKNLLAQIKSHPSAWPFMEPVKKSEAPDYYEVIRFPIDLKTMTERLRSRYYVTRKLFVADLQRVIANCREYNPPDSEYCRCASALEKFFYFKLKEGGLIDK
#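 Titration-based screen in which CoA formation is detected via maleimide probe ThioGlo1 (50uM) turning fluorescent on thiol reaction; substrates H3(1-25) 75uM and acetyl-CoA 70uM, GCN5L2 20nM, 20 min incubation at room temperature.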
# Numbers without * were called inactive; i = inactive; ? = inconclusive; · = no result given; [ ] = another dose, or the depositor's remark. In the library only some 1.8% were active in any assay of this set; here they are far more common. Calls come from the whole dose curve; as a rule, active = well fitted curve in the direction sought with a large enough effect; inconclusive = small, poorly fitted or top-dose-only effect, or another doubt; inactive = no such curve, though single readings can be large; an effect the other way counts as inactive or inconclusive. Potency is the fitted concentration of half-maximal effect.
SMILES,GLP-1R agonist,PTHR1 ag,GLP1R cytotox,GLP1R inv ag,RGS4 inh,GCN5L2 inh
C=CCn1c(C)c(C(C)=O)c(N2CCN(C(c3ccccc3)c3ccccc3)CC2)nc1=S,8%,i,?,7.1µM*,-4%,-3%
O=C(O)c1cc(O)c2c(c1)[C@H]([C@H]1c3cc(C(=O)O)cc(O)c3C(=O)c3c(O[C@@H]4OC(CO)C(O)C(O)C4O)cccc31)c1cccc(O[C@@H]3OC(CO)C(O)C(O)C3O)c1C2=O (stereo not given in full),-1%,·,·,·,·,1.8µM*
CN1CC(O)C2=CC(=O)C(=O)C=C21 (stereo not given),·,·,·,·,·,14µM*
COc1cc(CNC2CCCCCCC2)cc(Br)c1OCC#N,-4%,-22%,?,?,29%,-7%
CCOc1ccc(C2C(=O)N(C3CCCCC3)CC(=O)N2Cc2ccccc2OC)cc1OC (stereo not given),·,-42%,15%,11%,2%,-15%
CNc1ccc(Cl)cc1S(=O)(=O)c1ccccc1[N+](=O)[O-],3%,-88%,-5%,?,·,·
O=C(NC1CCCCCC1)c1c(O)c2cccc3c2n(c1=O)CCC3,·,·,·,·,·,-19%
COC(=O)c1scc(-c2ccc(C)cc2)c1S(=O)(=O)Nc1cc(C)c(Cl)cc1OC,·,1%,-1%,10µM*,-5%,-13%
CCC1CCCCN1Cc1nc2c(c(=O)n(C)c(=O)n2C)n1Cc1c(F)cccc1Cl (stereo not given),·,·,·,·,30%,·
Cc1ccc(S(=O)(=O)N2[C@@H](c3ccc(C(C)C)cc3)C(C(=O)O)=C[C@H]2C(C)(C)C)cc1,1%,i,-16%,10µM*,27%,-4%
Cc1cccc(C(=O)NNC2=C(C(=O)C(F)(F)F)CCC2)c1O,-10%,-19%[57.5 µM],?,2.8µM*,-7%,-8%
CC1CCN(C(=O)c2[nH]cnc2C(=O)Nc2ccon2)CC1,-3%,-29%,5%,22%,-17%,-5%
COc1ccccc1C1c2[nH]c3ccccc3c2C[C@H]2C(=O)N(C3CCN(Cc4ccccc4)CC3)CC(=O)N12 (stereo not given in full),-1%,i,-7%,5.6µM*,-27%,?
O=C1[C@@H]2C3C=CC(O3)[C@@H]2C(=O)N1c1ccccc1,·,·,·,·,·,-18%
COc1ccc(S(=O)(=O)N(CC(=O)Nc2ccc(Br)cc2)Cc2ccccc2)cc1,·,i,-1%,-24%,19%,-6%
CCOC(=O)NNC(=O)c1[nH]c2ccc(Br)cc2c1-c1ccccc1,-1%,-20%,?,10µM*,-2%,-5%
CCN(CC)c1ccc2nc3ccccc3[n+](CC)c2c1,-1%,-31%,11µM*,?,-97%[56.9 µM],-24%
O=C(NCCc1csc(-c2ccc(C(F)(F)F)cc2)n1)c1ccc(F)c(F)c1,-2%,-32%,-12%,10µM*,-19%,-14%
COC(=O)c1ccc(NC(=O)CN(Cc2ccccc2)S(=O)(=O)c2ccc(Cl)cc2)cc1,·,-42%,-16%,8.9µM*,12%,-12%
Cc1ccccc1C(=O)Nc1cccc(NC(=O)c2ccc(F)cc2)c1,10%,i,1%,10µM*,14%,-5%
CC(C)n1ncc2c(C(=O)O)cc(C3CC3)nc21,-7%,i,-10%,1%,-48%[56.9 µM],-5%
O=C(Cn1c(=O)oc2cc(S(=O)(=O)N3CCCCC3)ccc21)NCc1ccc(Cl)cc1,·,-33%,-19%,13µM*,-7%,-11%
Cc1ccc(Nc2nc(C)cc(C)c2C#N)c(C)c1,8%,i,4%,-1%,·,·
COc1ccc(CNC(=O)c2ccc(CS(=O)(=O)c3ccccc3OC)o2)cc1,·,-17%,-3%,-1%,-9%,-3%
C=C(C)CNC(=S)N/N=C/C1=CCC2CC1C2(C)C (stereo not given),0%,i,?,5µM*,-18%,-6%
SMILES,GLP-1R agonist,PTHR1 ag,GLP1R cytotox,GLP1R inv ag,RGS4 inh,GCN5L2 inh
CC(=O)N(C[C@@H](O)CO)c1c(I)c(C(=O)NC[C@@H](O)CO)c(I)c(C(=O)NC[C@@H](O)CO)c1I,·,·,·,·,·,10µM*
COc1cc(OC)c(NC(c2nnc(-c3ccccc3)o2)c2ccc(F)cc2Cl)cc1Cl (stereo not given),·,-24%,1%,?,-30%,-2%
COCCN=C1Sc2nc3c(C)cccc3cc2CN1Cc1ccco1,3%,-7%[57.5 µM],-3%,8.9µM*,?,21%
CC(C)(C)c1ccc(C(=O)NNc2cc(N3CCCCC3)nc(N3CCCCC3)n2)cc1,-9%,i,?,3.2µM*,30%,-17%
Cc1ccc2c(c1)c1c(n2CC(O)CN2CCOCC2)CCCC1 (stereo not given),·,·,·,·,·,-16%
CCN(c1ccccc1)S(=O)(=O)c1cc(C(=O)Nc2ccc(F)c(F)c2)ccc1F,-2%,-49%,?,1.4µM*,4%,-17%
CC(=O)OCC1=C[C@H]2[C@@H]3C(C)(C)[C@]3(OC(C)=O)C[C@@H](C)[C@]2(O)[C@@H]2C=C(C)C(=O)[C@@]2(O)C1,·,·,·,·,·,2%
CCc1ccc(NC(=O)CN2CCN(C3CCCCC3)C(=O)C2=O)cc1,·,-9%,0%,-21%,-9%,-7%
CCOc1cc(C2CC(=O)N3CN(C4CCCCC4)CSC3=C2C#N)ccc1O (stereo not given),-3%,i,1%,-6%,?,-12%
CCOc1ccc2ccccc2c1C(=O)N1CCN(c2ccccc2)CC1,7%,i,?,7.9µM*,-12%,-6%
CCCCN(C(=O)c1cccc2c(=O)c(C)c(-c3ccccc3)oc12)c1ccccc1,-6%,-7%,-16%,10µM*,20%[11.4 µM],-11%
CC1(C)N=C(N)N=C(N)N1c1ccc(Cl)cc1,-1%,·,·,·,·,·
OC(c1cccc(F)c1)c1ncc(-c2ccc(C(F)(F)F)cc2)[nH]1 (stereo not given),19%,-65%,-2%,?,·,·
